Bioassay records: PubChem, NMMLSC
Rows were chosen to be rich in hits. Some 1.2% of all compounds tested hit in one or more screens of this group.
RGS4-Gao reg = human RGS4-Galphao interaction regulation | Multiplexed bead flow cytometry, RGS4-Galphao binding; actives lie on both sides | binding response (% of control), % at 10 µM | 0.33% of 220,000 active | AID 1415; in the data active means binding response below about 49% or above about 150%; inactive means in between;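 further: fluorescent Galphao activated with aluminum fluoride binding bead-coupled RGS4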
Target sequence (P09471 whole entry, looked up): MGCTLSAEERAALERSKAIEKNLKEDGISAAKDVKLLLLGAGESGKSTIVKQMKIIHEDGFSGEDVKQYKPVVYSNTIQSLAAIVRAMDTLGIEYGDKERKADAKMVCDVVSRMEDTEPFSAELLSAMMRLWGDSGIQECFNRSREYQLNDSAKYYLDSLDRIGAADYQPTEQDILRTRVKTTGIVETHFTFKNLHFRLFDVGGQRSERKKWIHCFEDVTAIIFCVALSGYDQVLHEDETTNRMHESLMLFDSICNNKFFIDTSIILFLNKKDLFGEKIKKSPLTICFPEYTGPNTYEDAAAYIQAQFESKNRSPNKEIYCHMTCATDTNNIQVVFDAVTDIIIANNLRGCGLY
GSH fluor = compound fluoresces at 488/530 nm on GSH beads; 0.25% of 190,000 active; AID 1776; GSH beads flow cytometry, compound fluorescence 488/530 nm; hits give high values; fluorescence (KMESF) at 10 µM; in the data active means fluorescence above about 89;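 further: glutathione beads carrying GST-tagged Bcl family fusion proteins plus one bare bead set; values are compound well signal with DMSO vehicle wells as background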
RGS8-Gao reg = regulators of human RGS8-Galphao interaction; response (percent of control binding), % at 10 µM; AID 1423; 0.34% of 220,000 active; multiplexed bead flow cytometry, RGS8-Galphao binding; actives lie on both sides; in the data active means response below about 60% or above about 140%; inactive means in between;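 further: Galphao activated as the GDP aluminium fluoride complex binding bead-coupled RGS8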
Avidin fluor = compound fluoresces at 488/530 nm on avidin beads | fluorescence (KMESF) at 10 µM | 0.38% of 220,000 active | compound fluorescence 488/530 nm, flow cytometry; hits give high values | AID 1775; in the data active means fluorescence above about 47
RGS7-Gao = human RGS7-Galphao interaction regulation. P09471. Multiplexed bead flow cytometry, RGS7-Galphao binding; actives lie on both sides. binding response (% of control), % at 10 µM. 0.35% of 220,000 active. AID 1439; in the data active means binding response below about 49% or above about 150%; inconclusive means no clear call, values can overlap the other calls; inactive means in between;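 further: fluorescent Galphao held in activated GDP-AlF4 state binding bead-coupled RGS7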
RGS16-Gao = modulates binding between human RGS16 and Galphao; O15492+P09471; bead-based flow cytometry RGS16-Galphao binding, fluorescence; actives lie on both sides; binding response (% of control), % at 10 µM; 0.38% of 220,000 active; AID 1441;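 further: Galphao activated by GDP with aluminum fluoride before binding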
RGS4-Gao HTS = RGS4-Galphao interaction regulator (human) | shares compounds with RGS16-Gao | multiplexed bead flow cytometry, RGS–Galpha-o binding | RGS4–Galpha-o binding response, % at 10 µM | 99% of 1,600 active | AID 1504;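 further: fluorescently labeled Galpha-o bound to GDP with aluminium fluoride binding biotinylated RGS beads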
Avidin counter = counter-screen: compounds disrupting biotin binding to avidin beads; shares compounds with RGS16-Gao; streptavidin beads, fluorescein-biotin binding, flow cytometry; inhibition, % at 10 µM; 1,700 tested, under 10 active;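 active means inhibition above 50%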;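 further: median green fluorescence of gated singlet beads compared with DMSO control wells; 0% = DMSO wells and 100% = complete loss of bead fluorescence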
RGS8-Gao confirm = RGS8-Galphao interaction regulation, single point confirmation; binding response (% of control), % at 10 µM; 3% of 1,700 active; shares compounds with RGS16-Gao; bead-based flow cytometry RGS8-Galphao binding, fluorescence; actives lie on both sides; in the data active means binding response below about 72% or above about 130%; inactive means in between;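 further: Galphao activated as GDP AlF4 complex before binding bead RGS8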
RGS7-Gao confirm = confirmation of regulators of human RGS7-Galphao interaction. response (percent of control binding), % at 10 µM. shares compounds with RGS16-Gao. 7.8% of 1,700 active. AID 1837. bead-based flow cytometry RGS7-Galphao binding; actives lie on both sides; in the data active means response below about 75% or above about 130%; inactive means in between;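 further: fluorescent Galphao activated with GDP and aluminum fluoride binding bead-coupled RGS7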
RGS16-Gao single = RGS16-Galphao interaction regulation, single point confirmation. shares compounds with RGS16-Gao. bead-based flow cytometry, RGS16-Galphao binding; actives lie on both sides. response (% of control binding), % at 10 µM. 4% of 1,700 active; in the data active means response below about 74% or above about 130%; inactive means in between;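 further: Galphao activated as the GDP aluminium fluoride complex binding bead-coupled RGS16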
RGS4-Gao single = RGS4-Galphao interaction regulation, single point confirmation. binding response (% of control), % at 10 µM. 4% of 1,700 active. RGS4-Galphao binding, multiplexed bead flow cytometry; actives lie on both sides. shares compounds with RGS16-Gao. AID 1840; in the data active means binding response below about 74% or above about 130%; inactive means in between
RGS19-Gao single = RGS19-Galphao interaction regulation, single point confirmation; shares compounds with RGS16-Gao; bead-based flow cytometry RGS19-Galphao binding; actives lie on both sides; response (percent of control binding), % at 10 µM; 5% of 1,700 active; AID 1841; in the data active means response below about 50% or above about 160%; inactive means in between;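 further: 100% = no compound control and 0% = blank background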
* = called active by the depositor; ? = inconclusive; . = no result given; [ ] = dose if it differs, or a comment. Unless noted, how the calls were made is not given here.

SMILES	RGS4-Gao reg	GSH fluor	RGS8-Gao reg	Avidin fluor	RGS7-Gao	RGS16-Gao	RGS4-Gao HTS	Avidin counter	RGS8-Gao confirm	RGS7-Gao confirm	RGS16-Gao single	RGS4-Gao single	RGS19-Gao single
CCOC(=O)c1ccc(NCn2c(=O)oc3ccccc32)cc1	97	22	88	10	92	-14*	97*	-2	100	99	97	102	102
CCOC(=O)c1ccc[n+](C(C)C(=O)c2ccc(-c3ccccc3)cc2)c1 (stereo not drawn)	98	10	99	3	99	101	.	.	.	.	.	.	.
COc1ccc(Nc2ccc(S(=O)(=O)N3CCCCCC3)cc2[N+](=O)[O-])cc1	105	9	103	7	.	107	.	2	90	88	89	91	78
Cc1ccc(-c2nn(CCC(=O)O)cc2CCC(=O)O)cc1	105	12	103	12	104	100	.	.	.	.	.	.	.
O=C(O)CNC(=O)c1ccccc1Br	95	17	95	6	94	77	.	.	.	.	.	.	.
CCn1c(=O)n(CC(=O)N2CC(C)CC(C)C2)c(=O)c2ccccc21 (stereo not drawn)	101	11	100	33	98	97	.	.	.	.	.	.	.
O=C(Nc1cccc(C(F)(F)F)c1)Oc1ccc(Cl)c2cccnc12	26*	.	55*	0	?	31	.	0	100	100	98	100	96
COCCNC(=O)CN(C(=O)Cn1nnc2ccccc21)c1cc(C)cc(C)c1	110	9	100	60*	167*[activator]	103	110*	0	94	92	94	93	100
NC(=O)c1ccccc1OCC(=O)Nc1ccc(Cl)c(Cl)c1	103	.	102	9	?	104	.	.	.	.	.	.	.
Nc1cccc(CCc2nc3cc4ccccc4cc3[nH]2)c1	89	8	70	6	83	8.6*	89*	-1	98	93	94	97	108
COc1cc(C(=S)N2CCOCC2)ccc1OC(=O)c1cc([N+](=O)[O-])c(C)c([N+](=O)[O-])c1	86	5	80	6	91	6.2*	86*	-1	102	98	102	101	95
Clc1ccc(-n2nnc(-c3cccnc3)n2)cc1Cl	47*	17	53*	2	43*	46	.	2	104	96	103	97	97
O=C(NCC1CCCO1)c1ccc(CSCc2cccc(F)c2)o1 (stereo not drawn)	99	15	102	13	98	98	.	.	.	.	.	.	.
CC(Cc1cccs1)NC(=O)Nc1ccc([N+](=O)[O-])cc1 (stereo not drawn)	101	14	99	11	?	100	.	.	.	.	.	.	.
COc1ccc(C(=O)c2c[nH]c(C(=O)NCc3ccco3)c2)cc1	29*	22	18*	1	20*	1.2*	.	-2	103	103	106	101	98
